Laboratory results taken from publication PMC9911399, “Two distinct binding modes provide the RNA-binding protein RbFox with extraordinary sequence specificity”.
Positions count from the first letter of the chain named. Whole data set: some 16,000 sequences, median “ka relative to ugcaugu” near 0.096, cut for the highest 2% near 0.35. For the sample, the highest values were picked, then their nearest neighbours and some sequences at random.

B1: CAAGUGG (DNA:RNA)
RNA: GGGAGACCGGAAUUCAGAUUGUCCCAAGUGGUUAAAUCCCGUCGUAGCCACCA
DNA 1: CAATCTGAATTCCGGTCTCCC
DNA 2: TGGTGGCTACGACGGGATT
B2: AUUCAGA (DNA:RNA)
RNA: B1 RNA with C25A, A26U, A27U, G28C, U29A, G31A
DNA 1: CAATCTGAATTCCGGTCTCCC
DNA 2: TGGTGGCTACGACGGGATT
B3: AGUCACU (DNA:RNA)
RNA: GGGAGACCGGAAUUCAGAUUGUCCAGUCACUUUAAAUCCCGUCGUAGCCACCA
DNA 1: CAATCTGAATTCCGGTCTCCC
DNA 2: TGGTGGCTACGACGGGATT
B4: UACUUUU (DNA:RNA)
RNA: B1 RNA with C25U, A27C, G28U, G30U, G31U
DNA 1: CAATCTGAATTCCGGTCTCCC
DNA 2: TGGTGGCTACGACGGGATT
B5: UCCUCCU (DNA:RNA)
RNA: B3 RNA with A25U, G26C, U27C, C28U, A29C
DNA 1: CAATCTGAATTCCGGTCTCCC
DNA 2: TGGTGGCTACGACGGGATT
B6: UCUGGCC (DNA:RNA)
RNA: B3 RNA with A25U, G26C, C28G, A29G, U31C
DNA 1: CAATCTGAATTCCGGTCTCCC
DNA 2: TGGTGGCTACGACGGGATT
B7: UGGAAUC (DNA:RNA)
RNA: B3 RNA with A25U, U27G, C28A, C30U, U31C
DNA 1: CAATCTGAATTCCGGTCTCCC
DNA 2: TGGTGGCTACGACGGGATT
B8: UGGAUUC (DNA:RNA)
RNA: B3 RNA with A25U, U27G, C28A, A29U, C30U, U31C
DNA 1: CAATCTGAATTCCGGTCTCCC
DNA 2: TGGTGGCTACGACGGGATT
B9: UGGACUC (DNA:RNA)
RNA: B3 RNA with A25U, U27G, C28A, A29C, C30U, U31C
DNA 1: CAATCTGAATTCCGGTCTCCC
DNA 2: TGGTGGCTACGACGGGATT
B10: UGGGAUC (DNA:RNA)
RNA: B3 RNA with A25U, U27G, C28G, C30U, U31C
DNA 1: CAATCTGAATTCCGGTCTCCC
DNA 2: TGGTGGCTACGACGGGATT
B11: CUGGAUC (DNA:RNA)
RNA: B1 RNA with A26U, A27G, U29A, G30U, G31C
DNA 1: CAATCTGAATTCCGGTCTCCC
DNA 2: TGGTGGCTACGACGGGATT
B12: UCCUGGA (DNA:RNA)
RNA: B1 RNA with C25U, A26C, A27C, G28U, U29G, G31A
DNA 1: CAATCTGAATTCCGGTCTCCC
DNA 2: TGGTGGCTACGACGGGATT
B13: UGGAAUG (DNA:RNA)
RNA: B3 RNA with A25U, U27G, C28A, C30U, U31G
DNA 1: CAATCTGAATTCCGGTCTCCC
DNA 2: TGGTGGCTACGACGGGATT
B14: UGGAGUC (DNA:RNA)
RNA: B3 RNA with A25U, U27G, C28A, A29G, C30U, U31C
DNA 1: CAATCTGAATTCCGGTCTCCC
DNA 2: TGGTGGCTACGACGGGATT
B15: UGGAGAU (DNA:RNA)
RNA: B3 RNA with A25U, U27G, C28A, A29G, C30A
DNA 1: CAATCTGAATTCCGGTCTCCC
DNA 2: TGGTGGCTACGACGGGATT
B16: UGGAGAA (DNA:RNA)
RNA: B3 RNA with A25U, U27G, C28A, A29G, C30A, U31A
DNA 1: CAATCTGAATTCCGGTCTCCC
DNA 2: TGGTGGCTACGACGGGATT
B17: UGGAUUG (DNA:RNA)
RNA: B1 RNA with C25U, A26G, A27G, G28A, G30U
DNA 1: CAATCTGAATTCCGGTCTCCC
DNA 2: TGGTGGCTACGACGGGATT
B18: UGGAUCU (DNA:RNA)
RNA: B3 RNA with A25U, U27G, C28A, A29U
DNA 1: CAATCTGAATTCCGGTCTCCC
DNA 2: TGGTGGCTACGACGGGATT
B19: CCAGUUC (DNA:RNA)
RNA: B1 RNA with A26C, G30U, G31C
DNA 1: CAATCTGAATTCCGGTCTCCC
DNA 2: TGGTGGCTACGACGGGATT
B20: UCAGAGG (DNA:RNA)
RNA: B1 RNA with C25U, A26C, U29A
DNA 1: CAATCTGAATTCCGGTCTCCC
DNA 2: TGGTGGCTACGACGGGATT
B21: CCAUUUC (DNA:RNA)
RNA: B1 RNA with A26C, G28U, G30U, G31C
DNA 1: CAATCTGAATTCCGGTCTCCC
DNA 2: TGGTGGCTACGACGGGATT
B22: UGAUAGC (DNA:RNA)
RNA: B3 RNA with A25U, U27A, C28U, C30G, U31C
DNA 1: CAATCTGAATTCCGGTCTCCC
DNA 2: TGGTGGCTACGACGGGATT
B23: UAUAGUG (DNA:RNA)
RNA: B1 RNA with C25U, A27U, G28A, U29G, G30U
DNA 1: CAATCTGAATTCCGGTCTCCC
DNA 2: TGGTGGCTACGACGGGATT
B24: AGUGAUA (DNA:RNA)
RNA: B3 RNA with C28G, C30U, U31A
DNA 1: CAATCTGAATTCCGGTCTCCC
DNA 2: TGGTGGCTACGACGGGATT
B25: UAGGGUG (DNA:RNA)
RNA: B1 RNA with C25U, A27G, U29G, G30U
DNA 1: CAATCTGAATTCCGGTCTCCC
DNA 2: TGGTGGCTACGACGGGATT
B26: UCCACGA (DNA:RNA)
RNA: B1 RNA with C25U, A26C, A27C, G28A, U29C, G31A
DNA 1: CAATCTGAATTCCGGTCTCCC
DNA 2: TGGTGGCTACGACGGGATT
B27: CGAGCCU (DNA:RNA)
RNA: B3 RNA with A25C, U27A, C28G, A29C
DNA 1: CAATCTGAATTCCGGTCTCCC
DNA 2: TGGTGGCTACGACGGGATT
B28: UGAUGGA (DNA:RNA)
RNA: B1 RNA with C25U, A26G, G28U, U29G, G31A
DNA 1: CAATCTGAATTCCGGTCTCCC
DNA 2: TGGTGGCTACGACGGGATT
B29: CGGAUGA (DNA:RNA)
RNA: B1 RNA with A26G, A27G, G28A, G31A
DNA 1: CAATCTGAATTCCGGTCTCCC
DNA 2: TGGTGGCTACGACGGGATT
B30: UGGAUGA (DNA:RNA)
RNA: B1 RNA with C25U, A26G, A27G, G28A, G31A
DNA 1: CAATCTGAATTCCGGTCTCCC
DNA 2: TGGTGGCTACGACGGGATT
B31: GGGUGGA (DNA:RNA)
RNA: B3 RNA with A25G, U27G, C28U, A29G, C30G, U31A
DNA 1: CAATCTGAATTCCGGTCTCCC
DNA 2: TGGTGGCTACGACGGGATT
B32: AAAUCUG (DNA:RNA)
RNA: B1 RNA with C25A, G28U, U29C, G30U
DNA 1: CAATCTGAATTCCGGTCTCCC
DNA 2: TGGTGGCTACGACGGGATT
B33: UCACACA (DNA:RNA)
RNA: B3 RNA with A25U, G26C, U27A, U31A
DNA 1: CAATCTGAATTCCGGTCTCCC
DNA 2: TGGTGGCTACGACGGGATT

target: T1, RBFOX1 RRM RbFoxmut (Fox-RRM*) (Homo sapiens, UniProt Q9NWB1 109-208, R118D;E147R;N151S;E152T); experiment: EMSA; HiTS-Eq, 1 nM pool, 10 min; buffer printed only for the single-RNA assays: 10 mM Tris pH 7.5, 150 mM NaCl, 3.4 mM EDTA, 0.001% NP-40, 30 C; details: tags: His6 N-terminal (pET28a); label: 5' 32P
T1 sequence: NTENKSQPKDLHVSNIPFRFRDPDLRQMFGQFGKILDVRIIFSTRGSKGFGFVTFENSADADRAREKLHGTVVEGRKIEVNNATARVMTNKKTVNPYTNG
Method in brief: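 Purified RbFox RRM (wild type or mutant) was equilibrated for 10 min in 50 µL with 1 nM of a 5′-radiolabelled pool of RNA with 7 randomized nucleotides, its flanks annealed to DNA oligonucleotides, across increasing protein concentrations. Free RNA was separated by 8% native PAGE, excised, reverse-transcribed, PCR-barcoded and sequenced on an Illumina HiSeq 2500. Relative association constants came from read-count changes of each variant against the control reaction, normalised to the cognate motif.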

**Q.** Which binding signal does the source give for B1 here?
**A.** Its binding signal is 0.0554 KA relative to UGCAUGU.

**Q.** With B2 as the binder, how does the binding signal read?
**A.** The binding signal was 0.0812 KA relative to UGCAUGU.

**Q.** With B3 as the binder, how does the binding signal read?
**A.** The binding signal was 0.0668 KA relative to UGCAUGU.

**Q.** B4 was tested. Which binding signal did it give?
**A.** The binding signal was 0.097 KA relative to UGCAUGU.

**Q.** Which binding signal does the source give for B5 here?
**A.** The binding signal was 0.0641 KA relative to UGCAUGU.

**Q.** For B6, which binding signal is on record?
**A.** Its binding signal is 0.161 KA relative to UGCAUGU.

**Q.** With B7 as the binder, how does the binding signal read?
**A.** The binding signal was 0.458 KA relative to UGCAUGU.

**Q.** With B8 as the binder, how does the binding signal read?
**A.** The binding signal was 0.139 KA relative to UGCAUGU.

**Q.** How did the binding signal turn out when B9 was run?
**A.** Its binding signal is 0.0856 KA relative to UGCAUGU.

**Q.** With B10 as the binder, how does the binding signal read?
**A.** Its binding signal is 0.357 KA relative to UGCAUGU.

**Q.** For B11, which binding signal is on record?
**A.** Its binding signal is 0.274 KA relative to UGCAUGU.

**Q.** How did the binding signal turn out when B12 was run?
**A.** The binding signal was 0.0709 KA relative to UGCAUGU.

**Q.** How did the binding signal turn out when B13 was run?
**A.** The binding signal was 1.66 KA relative to UGCAUGU.

**Q.** Which binding signal does the source give for B14 here?
**A.** Its binding signal is 0.18 KA relative to UGCAUGU.

**Q.** Which binding signal does the source give for B15 here?
**A.** Its binding signal is 0.094 KA relative to UGCAUGU.

**Q.** For B16, which binding signal is on record?
**A.** Its binding signal is 0.0999 KA relative to UGCAUGU.

**Q.** For B17, which binding signal is on record?
**A.** Its binding signal is 0.526 KA relative to UGCAUGU.

**Q.** For B18, which binding signal is on record?
**A.** Its binding signal is 0.259 KA relative to UGCAUGU.

**Q.** How did the binding signal turn out when B19 was run?
**A.** Its binding signal is 0.073 KA relative to UGCAUGU.

**Q.** Which binding signal does the source give for B20 here?
**A.** The binding signal was 0.0974 KA relative to UGCAUGU.

**Q.** For B21, which binding signal is on record?
**A.** Its binding signal is 0.0493 KA relative to UGCAUGU.

**Q.** How did the binding signal turn out when B22 was run?
**A.** The binding signal was 0.0858 KA relative to UGCAUGU.

**Q.** Which binding signal does the source give for B23 here?
**A.** The binding signal was 0.137 KA relative to UGCAUGU.

**Q.** With B24 as the binder, how does the binding signal read?
**A.** Its binding signal is 0.133 KA relative to UGCAUGU.

**Q.** How did the binding signal turn out when B25 was run?
**A.** The binding signal was 0.149 KA relative to UGCAUGU.

**Q.** B26 was tested. Which binding signal did it give?
**A.** The binding signal was 0.0743 KA relative to UGCAUGU.

**Q.** For B27, which binding signal is on record?
**A.** The binding signal was 0.103 KA relative to UGCAUGU.

**Q.** With B28 as the binder, how does the binding signal read?
**A.** The binding signal was 0.0611 KA relative to UGCAUGU.

**Q.** With B29 as the binder, how does the binding signal read?
**A.** The binding signal was 0.235 KA relative to UGCAUGU.

**Q.** For B30, which binding signal is on record?
**A.** Its binding signal is 0.401 KA relative to UGCAUGU.

**Q.** B31 was tested. Which binding signal did it give?
**A.** Its binding signal is 0.0811 KA relative to UGCAUGU.

**Q.** Which binding signal does the source give for B32 here?
**A.** Its binding signal is 0.0533 KA relative to UGCAUGU.

**Q.** For B33, which binding signal is on record?
**A.** The binding signal was 0.0876 KA relative to UGCAUGU.
